Hit rate of the full screen: of about 310,000 compounds, about 14,000 (4.5%) showed an effect of 50% or more. The effect is printed as a negative number. What follows is part of a selection rich in strong results, with near analogues and random picks from the rest.
The molecules below were run against human ether-à-go-go-related gene (hERG) potassium channel (human, UniProt Q12809) (assay: primary screen, population patch clamp on CHO cells stably expressing hERG; higher = less effect of the substance).
Sequence of human ether-à-go-go-related gene (hERG) potassium channel (Q12809 whole entry, looked up): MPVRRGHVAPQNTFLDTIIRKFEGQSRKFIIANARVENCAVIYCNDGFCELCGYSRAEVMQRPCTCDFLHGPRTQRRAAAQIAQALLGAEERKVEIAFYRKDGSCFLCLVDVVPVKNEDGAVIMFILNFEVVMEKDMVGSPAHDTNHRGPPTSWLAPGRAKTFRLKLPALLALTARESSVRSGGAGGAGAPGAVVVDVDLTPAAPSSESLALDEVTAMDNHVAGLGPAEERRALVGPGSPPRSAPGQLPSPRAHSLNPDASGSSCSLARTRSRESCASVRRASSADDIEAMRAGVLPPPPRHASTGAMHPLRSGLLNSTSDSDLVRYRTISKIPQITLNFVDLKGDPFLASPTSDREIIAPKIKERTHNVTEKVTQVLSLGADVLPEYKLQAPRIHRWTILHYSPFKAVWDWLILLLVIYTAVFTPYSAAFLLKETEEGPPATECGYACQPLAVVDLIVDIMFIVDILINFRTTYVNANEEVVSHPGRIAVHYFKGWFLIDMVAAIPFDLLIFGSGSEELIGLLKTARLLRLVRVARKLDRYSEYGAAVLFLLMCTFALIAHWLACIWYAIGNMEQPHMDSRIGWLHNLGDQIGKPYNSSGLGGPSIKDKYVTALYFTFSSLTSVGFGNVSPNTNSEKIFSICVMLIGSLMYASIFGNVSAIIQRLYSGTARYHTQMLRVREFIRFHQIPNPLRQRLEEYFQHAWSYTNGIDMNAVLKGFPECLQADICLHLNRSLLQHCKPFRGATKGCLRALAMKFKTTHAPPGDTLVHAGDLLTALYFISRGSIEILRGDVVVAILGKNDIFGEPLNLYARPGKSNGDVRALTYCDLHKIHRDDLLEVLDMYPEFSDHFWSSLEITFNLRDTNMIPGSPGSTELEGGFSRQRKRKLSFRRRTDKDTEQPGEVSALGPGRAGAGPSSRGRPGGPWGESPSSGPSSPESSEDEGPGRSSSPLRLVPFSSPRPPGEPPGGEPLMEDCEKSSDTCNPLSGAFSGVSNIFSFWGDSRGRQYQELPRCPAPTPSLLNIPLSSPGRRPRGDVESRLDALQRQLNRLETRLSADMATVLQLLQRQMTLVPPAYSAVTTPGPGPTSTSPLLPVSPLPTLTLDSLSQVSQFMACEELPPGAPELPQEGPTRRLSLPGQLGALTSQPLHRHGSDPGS
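Also: peak tail current of the secondary pulse compared with the same well before compound.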

Row | Compound | hERG current change (%, negative = inhibition) at 10uM [%]
1 | CCc1c(C)sc(NC(=O)c2cc(-c3cc(OC)ccc3OC)on2)c1C#N | 3.3
2 | Cc1ccccc1NC(=O)NC1(C(=O)NCC2CCCO2)CCCCC1 (stereo not drawn) | 17.5
3 | Cl.OCCNCc1cccc(OCc2ccccc2Cl)c1 | -17.6
4 | Cc1ccc(C2N(c3ccc(Cl)cc3)C(=O)N3CCCN23)cc1 (stereo not drawn) | -1.05
5 | O=C(NCCC(=O)N1CCCC1)c1ccccc1Cl | 22
6 | COc1ccc(C(=O)Nc2ccccc2N2CCOCC2)cc1S(=O)(=O)N1CCOCC1 | -17.8
7 | CCOC(=O)c1c(C)nc(C)c(C(=O)OCC)c1-c1ccc(Br)cc1 | -29.7
8 | O=S(=O)(CCN1CCOCC1)c1ccc(OC(F)(F)F)cc1 | 2.9
9 | CC1CCN(S(=O)(=O)c2cc(C(=O)N3CCN(c4ncccn4)CC3)ccc2Br)CC1 | -72.4
10 | Cl.OC(CNCc1ccccc1)COCc1ccc(Cl)cc1 (stereo not drawn) | -50.3
11 | Cc1cc(NC(=O)CSc2nncc(=O)n2N)no1 | 1.99
12 | O=C(CSc1nnc2scc(-c3ccc(Cl)cc3)n12)NCc1ccco1 | -15.9
13 | Cc1cc(C)cc(OCC(=O)Nc2ccc(CN3CCCCC3)cc2)c1 | -43.7
14 | O=C(CSc1nnc(-c2ccco2)c(-c2ccco2)n1)c1ccccc1 | 4.5
15 | Cc1ccc(S(=O)(=O)N(CC(=O)N2CCCC2)C2CCCCC2)cc1 | -37.7
16 | CCCCCCn1c(CN2CCN(CCO)CC2)nc2c1c(=O)n(C)c(=O)n2C | -38.3
17 | CCOc1ccc(NC(=O)C(C)NC(=O)c2ccccc2Cl)cc1S(=O)(=O)N1CCCC1 (stereo not drawn) | -14.3
18 | CCOC(=O)c1cc2c(=O)n3ccccc3nc2n(Cc2ccco2)c1=NC(=O)c1ccc(OC)cc1OC | -54.2
19 | COc1ccc(O)c2c(=O)c3c(OC)cc4c(c3oc12)C1C=COC1O4 (stereo not drawn) | 4.03
20 | CCN1CCN(C(=O)CCc2nnc3ccc(N4CCN(c5cccc(OC)c5)CC4)nn23)CC1 | -5.55
21 | COC(=O)N1N=C(c2ccc(Br)cc2)CC1(O)C(F)(F)F (stereo not drawn) | -1.71
22 | CC(=O)C1CCN(Cc2ccccc2)CC1 | 20.5

Row | Compound | hERG current change (%, negative = inhibition) at 10uM [%]
23 | CCc1noc(C)c1C(=O)N1CCCC(C(=O)c2cc(F)ccc2F)C1 (stereo not drawn) | -41.2
24 | Cc1ccnc(NC(=O)C2CCN(S(=O)(=O)c3ccc(C)c(C)c3)CC2)c1 | 4.97
25 | Cc1ccc(S(=O)(=O)N2CCN(Cc3ccccc3)CC2)cc1 | -9.58
26 | COc1ccc(C(CNS(=O)(=O)c2ccccc2)N2CCN(C)CC2)cc1 (stereo not drawn) | -35.7
27 | COc1ccc(CC(=O)N2N=C(C)CC2(O)C(F)(F)F)cc1 (stereo not drawn) | 2.87
28 | O=C(COC(=O)c1cccc(F)c1)NC(=O)NC1CCCC1 | 5.55
29 | O=C(Nc1ccccc1OC(F)F)c1cccc(S(=O)(=O)N2CCCC2)c1 | -23.6
30 | CCc1cc[n+](C2=C([O-])c3ccccc3C(=O)/C2=N\S(=O)(=O)c2cccs2)cc1 | -11.6
31 | CN(C(=O)c1ccc(NC(=O)Cc2ccc(NC(=O)C3CCCN(C(=O)C4CC4)C3)cc2)cc1)C1CC1 (stereo not drawn) | -4.41
32 | Cc1nc2ccccc2cc1C(=O)N/N=C/c1cccs1 | -6.93
33 | CCCCOc1[nH]c2nc(-c3ccco3)n(Cc3ccco3)c(=N)c2c1C#N | -69.1
34 | CCOc1cccc(CN2CCCC(N3CCc4cc(OC)c(OC)cc4C3)C2)c1O (stereo not drawn) | -39.3
35 | CCCc1cc(=O)oc2cc(C)cc(OC(C)C(=O)NCCCn3ccnc3)c12 (stereo not drawn) | -65.3
36 | COc1ccc(CNC(=O)C[C@H]2C(=O)N(c3ccccc3)C[C@@H]2Cc2ccccc2)cc1 | -49.4
37 | O=[N+]([O-])c1cc([As](=O)(O)O)ccc1O | 19.8
38 | O=C(Nc1ccc(S(=O)(=O)N2CCN(c3ccccc3)CC2)cc1)c1cccs1 | 8.53
39 | Cc1ccc(CNS(=O)(=O)c2ccc3c(c2)NC(=O)C(C)S3)cc1 (stereo not drawn) | -1.22
40 | COc1cc(C(=O)NCCCc2nc3ccccc3n2Cc2cc(C)ccc2C)cc(OC)c1OC | -33.6
41 | CN1CCN(CCCNC(=O)c2ccc(NC(=O)C3=CSCCO3)cc2)CC1 | 11.5
42 | Cc1cccc(OC(=O)Cn2c(C(F)(F)F)nc3ccccc32)c1 | 17.6
43 | Cl.OCCNc1nc(Nc2ccc(O)cc2)nc2ccccc12 | -28.6
44 | O=C(c1ccc(CS(=O)Cc2cccc(Cl)c2)o1)N1CCN(C2CCCCC2)CC1 (stereo not drawn) | -16.5

Row | Compound | hERG current change (%, negative = inhibition) at 10uM [%]
45 | COc1ccc(C(=O)NC(=S)NCc2ccccc2)cc1 | -0.211
46 | Cc1cccc(C(=O)NCCN(C)C)c1.Cl | 8.43
47 | COc1ccc(N2CCN(Cc3nnnn3C3CCCCC3)CC2)cc1 | 6.34
48 | O=C(NCC1CCCCC1)c1ccc([N+](=O)[O-])cc1 | -16
49 | CC(NC(=O)c1cc([N+](=O)[O-])cc([N+](=O)[O-])c1)c1ccc(-n2ccnc2)cc1 (stereo not drawn) | -73.5
50 | CCN(CC(=O)Nc1cc(Cl)ccc1C)C(=O)CCOc1ccccc1C | 18.4
51 | CC1CCN(C(=O)COc2cccc3c2CCN(Cc2ccccc2)C3=O)CC1 | -36
52 | CC(C)(CC(=O)OCC(=O)Nc1ccccc1F)CC1=NS(=O)(=O)c2ccccc2N1 | 0.85
53 | Cc1cc(C)nc(SCCCNCc2ccccc2)n1.Cl | -3.19
54 | CCOc1ccc(N(CC(=O)NC2CCCCC2)C(=O)CCC(=O)Nc2nc(C)cs2)cc1 | -50.6
55 | Cc1c(/C=C/C(=O)c2cccs2)cnn1C | -0.723
56 | O=C(NCc1csc2ccccc12)Nc1cc(Cl)cc(Cl)c1 | 13.6
57 | CCCCn1c(SCc2cccnc2)nc2c1c(=O)n(C)c(=O)n2C | -28
58 | COc1ccc(-c2noc(=O)n2Cc2ccc(C#N)cc2)cc1 | -70.1
59 | CNC(=S)N1CCN(c2ccc([N+](=O)[O-])cc2)CC1 | -65.1
60 | Cc1cc(Cl)ccc1NC(=O)Cn1cncn1 | 14.3
61 | CCOc1cccc(OCCOCCOc2ccccc2C(C)=O)c1 | -7.23
62 | CC(C)C(CC(=O)N1CCCCC1)C1CCOC(C)(C)C1 (stereo not drawn) | -2.24
63 | CC(=O)Nc1ccc(N2CCN(c3ccc(C(F)(F)F)cn3)CC2)nc1 | -3.49
64 | Cc1oc(-c2cccc3ccccc23)nc1CN1CCC[C@H]1CO | -12.2
65 | Cc1ccc(S(=O)(=O)NNC(=O)c2sccc2-n2cccc2)cc1 | -21.7
66 | O=C(Cn1ncc2c3ccccc3n(Cc3cccc(Cl)c3)c2c1=O)N1CCC2(CC1)OCCO2 | -69

Row | Compound | hERG current change (%, negative = inhibition) at 10uM [%]
67 | Cc1oc(-c2ccccc2F)nc1CSCC(=O)NC1CC1 | 3.12
68 | CCOC(=O)N1CCN(C(=O)c2cnn3c(C(F)F)cc(-c4ccc(C)cc4)nc23)CC1 | -0.653
69 | Cn1c(CN2CCCC(C(=O)c3ccc4c(c3)OCO4)C2)nc2ccccc21 (stereo not drawn) | -70.5
70 | CCc1ccc(-c2cn3c(n2)SCC3)cc1 | 4.12
71 | NC(=O)c1ccccc1NC(=O)c1cc(S(=O)(=O)N2CCCCC2)ccc1N1CCOCC1 | -73.9
72 | O=S(=O)(c1ccc(Br)cc1)c1nc(-c2ccccc2)oc1N1CCOCC1 | -30.7
73 | O=C1c2cccc3cc([N+](=O)[O-])cc(c23)C(=O)N1CC1CCCO1 (stereo not drawn) | -8.56
74 | O=C(N1CCCC1)N1CCN(S(=O)(=O)c2ccccc2)CC1 | 7.18
75 | Cc1[nH][nH]c(=O)c1C(c1ccc([N+](=O)[O-])cc1)c1c(C)[nH][nH]c1=O | 23.9
76 | Cl.Fc1ccc(C(c2nnnn2Cc2ccco2)N2CCN(C3CCCCC3)CC2)cc1 (stereo not drawn) | -65.6
77 | Cc1ccccc1C(=O)Nc1ccc(N2CCN(C)CC2)nc1 | -1.6
78 | Cc1nc2cc(-c3ccccc3)nn2c(C)c1CCC(=O)N1CCN(c2ccccc2)CC1 | -65.7
79 | CC(=O)NC(Cc1ccccc1C)C(=O)NC1CCN(C(=O)c2cccc(C)c2)CC1 (stereo not drawn) | 34.5
80 | Cc1cc(Cl)ccc1OCCCC(=O)NCCCn1ccnc1 | -68.1
81 | CCN1C(=O)C(=Cc2c(C)n(CC(=O)NCC3CCCO3)c3ccccc23)C(=O)N(CC)C1=S (stereo not drawn) | 27.5
82 | O=C(CNC(=O)c1ccccc1F)OCc1nc2ccccc2s1 | 20.6
83 | Cc1cc(C)cc(NC(=S)Nc2ccccn2)c1 | -8.14
84 | CCCCN(C)Cc1c(C)[nH]c2ccc(Cl)cc2c1=O | -55.3
85 | Cc1cc(C)cc(C(=O)NC(CC(N)=O)c2ccc(NC3CCCCCCC3)c([N+](=O)[O-])c2)c1 (stereo not drawn) | 1.06
86 | O=S(=O)(c1ccc(Br)cc1)N1CCN(c2ccc3nnc(-c4ccccc4)n3n2)CC1 | -32
87 | O=[N+]([O-])c1ccc(N(CC2CO2)S(=O)(=O)c2ccccc2)cc1 (stereo not drawn) | -43.9

Reference: paper PMC4336329 (PLoS ONE, 2015)
